# Test results reported in PubChem BioAssay.
# Calls of active or inactive are those of the source.
# Experiments:
# [1] = tested on: Plasmodium falciparum Sir2 (PF13_0152, Sir2A); test: Plasmodium falciparum Sir2A binding compounds – biochemical, small-molecule microarray, 635 nm fluorescence, primary screen (AID 1098); settings: fluorescence 635 nm, higher = more signal;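 note: score merges spot fluorescence intensity with its signal-to-noise ratio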
# [2] = probe aDKK1 binding to arrayed compounds – biochemical, biotinylated probe, 635/667 nm fluorescence, primary screen (AID 1099); settings: small-molecule microarray, higher = more signal;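 note: score merges 667nm spot fluorescence with signal to noise across triplicate slides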
# [3] = probe aCHRDL2 binding to arrayed compounds – biochemical, biotinylated probe, 635/667 nm fluorescence, primary screen (AID 1100); settings: small-molecule microarray, higher = more signal
# [4] = change in splice reporter luminescence, either direction, cell-based, HEK293, spliceosome inhibition project, primary screen (AID 1101); settings: HEK293 splicing luciferase reporter, 24 h, higher = more signal, called active from +8 up or from −8 down;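 note: HEK293 cells carrying a splicing-competent luciferase reporter gene; test concentration not given here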
# [5] = molecular target: Fibroblast growth factor 10 (Homo sapiens) (UniProt O15520); test: compounds binding fibroblast growth factor 10 – biochemical, small-molecule microarray, 635 nm fluorescence, primary screen (AID 1102); settings: FGF10 binding, fluorescence 635 nm, higher = more signal
# [6] = tested on: glycogen synthase kinase-3 (GSK3A per assay name; protocol says GSK3B); test: compounds binding glycogen synthase kinase-3 – biochemical, small-molecule microarray, 635 nm fluorescence, GSK3A, primary screen (AID 1103); settings: fluorescence 635 nm, higher = more signal; note: the record names both GSK3A and GSK3B
# [7] = molecular target: Epidermal growth factor receptor (Homo sapiens) (UniProt P00533); test: compounds binding epidermal growth factor receptor – biochemical, small-molecule microarray, 635 nm fluorescence, primary screen (AID 1104); settings: EGFR binding, higher = more signal;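 note: score merges 667 nm emission intensity with spot signal to noise over triplicate slides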
# [8] = molecular target: Follistatin-related protein 3 (Homo sapiens) (UniProt O95633); test: compounds binding follistatin-related protein 3 – biochemical, small-molecule microarray, 635 nm fluorescence, primary screen (AID 1105); settings: FSTL3 binding, higher = more signal;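 note: score merges emission near 667 nm and signal to noise per printed spot across three slides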
# [9] = molecular target: Dickkopf-related protein 1 (Homo sapiens) (UniProt O94907); test: small molecules binding DKK1 protein – biochemical, small-molecule microarray, 635 nm fluorescence scan, primary screen (AID 1106); settings: higher = more signal;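 note: score merges emission near 667 nm with signal to noise over three replicate slides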
# [10] = tested on: Inhibin beta A chain (activin A); test: small molecules binding activin A – biochemical, small-molecule microarray, 635 nm fluorescence scan, primary screen (AID 1107); settings: INHBA, higher = more signal;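 note: mouse activin A protein probed at 4.33 µg/mL on printed slides; score merges bound-protein fluorescence near 667 nm with spot signal-to-noise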
# [11] = tested on: Human papillomavirus type 1a protein E7 (residues 44-93); test: small molecules binding HPV E7 44-93 – biochemical, small-molecule microarray, residues 44-93, 635 nm fluorescence, primary screen (AID 1108); settings: fluorescence 635 nm, higher = more signal;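 note: E7 fragment applied at 1 µg/mL in TBST for 1 h at 4 C; score combines spot fluorescence with its signal to noise ratio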
# [12] = hepatitis C replication reporter changes, two-sided – Huh7 cells, luciferase reporter, HCV replication inhibitor project, primary screen (AID 1109); settings: Huh7 HCV replicon luciferase reporter, 48 h; higher = more signal;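 note: huh7 hepatoma cells harbouring a luciferase neomycin HCV replicon reporter; luciferase luminescence as measure of HCV replicon replication; test concentration not given here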
# [13] = molecular target: Left-right determination factor 2 (Homo sapiens) (UniProt O00292); test: small molecules binding LEFTY2 protein – biochemical, small-molecule microarray, 635 nm fluorescence scan, primary screen (AID 1110); settings: higher = more signal
# [14] = molecular target: Calmodulin-1 (Homo sapiens) (UniProt P0DP23); test: small molecules binding calmodulin-1 with EGTA – biochemical, small-molecule microarray, Cy5-labelled CALM1, profiling panel (AID 1111); settings: Cy5-CALM1 binding fluorescence, higher = more signal;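 note: labelled calmodulin applied in Tris saline Tween buffer holding calcium plus EGTA and DTT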
# [15] = molecular target: Calmodulin-1 (Homo sapiens) (UniProt P0DP23); test: small molecules binding Ca-loaded calmodulin-1 – biochemical, small-molecule microarray, Cy5-labelled CALM1, plus calcium, artefact control for SMM control-protein annotation, profiling panel (AID 1112); settings: Cy5-CALM1 binding fluorescence, higher = more signal;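 note: score merges spot fluorescence with signal to noise from triplicate slides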
# [16] = probe aWnt5a binding to arrayed compounds – biochemical, biotinylated probe, 635/667 nm fluorescence, primary screen (AID 1113); settings: small-molecule microarray, higher = more signal;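 note: score merges 667 nm fluorescence intensity with signal-to-noise per printed feature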
# [17] = probe aShh binding to arrayed compounds – biochemical, biotinylated probe, 635/667 nm fluorescence, primary screen (AID 1114); settings: small-molecule microarray, higher = more signal;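 note: probe is biotin-labelled aShh protein from a stem cell growth factor screen; measures binding of labelled protein to compounds printed on the slide; score merges feature fluorescence at 667 nm with signal-to-noise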
# [18] = probe aNog binding to arrayed compounds – biochemical, biotinylated probe, 635/667 nm fluorescence, primary screen (AID 1115); settings: small-molecule microarray, higher = more signal;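 note: probe is biotinylated aNog protein used at 0.15 µg/mL for 1 h at 4 C; z-score combines 667 nm fluorescence of each spot with its signal to noise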
# [19] = molecular target: Torsin-1A-interacting protein 1 (Homo sapiens) (UniProt Q5JTV8); test: compound microarray binding of lysate hLAP1 – cell lysate, small-molecule microarray, COS7 lysate, 635/667 nm fluorescence, primary screen (AID 1116); settings: 635 nm fluorescence, higher = more signal
# [20] = molecular target: Alpha-bungarotoxin (Bungarus multicinctus) (UniProt P60615); test: compounds binding labelled alpha-BTX control protein – biochemical, small-molecule microarray, Alexa647 label, 635/667 nm fluorescence, artefact control for SMM control protein annotation, profiling panel (AID 1117); settings: alpha-BTX-A647 binding fluorescence, higher = more signal
# Sequence of Alpha-bungarotoxin (Bungarus multicinctus) (P60615 whole entry, looked up): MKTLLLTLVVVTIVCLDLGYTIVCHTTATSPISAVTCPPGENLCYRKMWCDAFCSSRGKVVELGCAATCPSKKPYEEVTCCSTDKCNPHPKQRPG
# Sequence of Dickkopf-related protein 1 (Homo sapiens) (O94907 whole entry, looked up): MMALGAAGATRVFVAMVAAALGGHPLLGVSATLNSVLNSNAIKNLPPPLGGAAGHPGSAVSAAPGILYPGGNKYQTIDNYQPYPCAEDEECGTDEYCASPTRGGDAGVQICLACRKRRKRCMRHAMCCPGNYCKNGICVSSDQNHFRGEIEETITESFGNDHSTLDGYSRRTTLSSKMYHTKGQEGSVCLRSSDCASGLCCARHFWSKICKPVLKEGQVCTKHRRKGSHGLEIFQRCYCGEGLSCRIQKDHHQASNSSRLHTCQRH
# Sequence of Left-right determination factor 2 (Homo sapiens) (O00292 whole entry, looked up): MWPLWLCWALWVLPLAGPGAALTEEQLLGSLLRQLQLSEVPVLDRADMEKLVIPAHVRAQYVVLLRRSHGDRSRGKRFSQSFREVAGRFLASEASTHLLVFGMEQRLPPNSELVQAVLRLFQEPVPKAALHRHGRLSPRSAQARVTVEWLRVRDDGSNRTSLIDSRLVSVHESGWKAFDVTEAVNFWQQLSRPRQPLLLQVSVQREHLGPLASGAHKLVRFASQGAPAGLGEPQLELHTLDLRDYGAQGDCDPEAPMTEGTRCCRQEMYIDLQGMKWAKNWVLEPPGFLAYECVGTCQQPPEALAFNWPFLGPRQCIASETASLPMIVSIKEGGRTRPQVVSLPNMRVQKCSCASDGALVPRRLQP
# Sequence of Fibroblast growth factor 10 (Homo sapiens) (O15520 whole entry, looked up): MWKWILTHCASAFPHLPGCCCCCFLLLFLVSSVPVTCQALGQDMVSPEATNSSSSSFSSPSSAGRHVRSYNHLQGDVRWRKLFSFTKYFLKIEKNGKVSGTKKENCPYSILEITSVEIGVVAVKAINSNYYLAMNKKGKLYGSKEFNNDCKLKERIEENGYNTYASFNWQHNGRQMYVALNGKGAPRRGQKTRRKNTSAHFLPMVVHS
# Sequence of Torsin-1A-interacting protein 1 (Homo sapiens) (Q5JTV8 whole entry, looked up): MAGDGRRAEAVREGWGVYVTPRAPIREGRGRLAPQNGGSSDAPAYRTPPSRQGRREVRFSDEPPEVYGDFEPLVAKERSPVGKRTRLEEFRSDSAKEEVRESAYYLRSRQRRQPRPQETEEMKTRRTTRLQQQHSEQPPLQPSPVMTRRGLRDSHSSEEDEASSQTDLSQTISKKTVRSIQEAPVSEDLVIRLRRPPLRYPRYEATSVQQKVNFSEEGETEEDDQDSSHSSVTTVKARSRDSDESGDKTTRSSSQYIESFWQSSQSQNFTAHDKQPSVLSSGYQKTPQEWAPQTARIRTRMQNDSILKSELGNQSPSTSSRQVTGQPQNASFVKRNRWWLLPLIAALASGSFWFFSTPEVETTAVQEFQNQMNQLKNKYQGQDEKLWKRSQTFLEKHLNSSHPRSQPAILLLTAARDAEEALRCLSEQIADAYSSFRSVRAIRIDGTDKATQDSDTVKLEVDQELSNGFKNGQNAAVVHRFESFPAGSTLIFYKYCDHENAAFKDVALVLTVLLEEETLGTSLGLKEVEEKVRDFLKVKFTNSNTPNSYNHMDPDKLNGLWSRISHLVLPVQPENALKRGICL
# Sequence of Epidermal growth factor receptor (Homo sapiens) (P00533 whole entry, looked up): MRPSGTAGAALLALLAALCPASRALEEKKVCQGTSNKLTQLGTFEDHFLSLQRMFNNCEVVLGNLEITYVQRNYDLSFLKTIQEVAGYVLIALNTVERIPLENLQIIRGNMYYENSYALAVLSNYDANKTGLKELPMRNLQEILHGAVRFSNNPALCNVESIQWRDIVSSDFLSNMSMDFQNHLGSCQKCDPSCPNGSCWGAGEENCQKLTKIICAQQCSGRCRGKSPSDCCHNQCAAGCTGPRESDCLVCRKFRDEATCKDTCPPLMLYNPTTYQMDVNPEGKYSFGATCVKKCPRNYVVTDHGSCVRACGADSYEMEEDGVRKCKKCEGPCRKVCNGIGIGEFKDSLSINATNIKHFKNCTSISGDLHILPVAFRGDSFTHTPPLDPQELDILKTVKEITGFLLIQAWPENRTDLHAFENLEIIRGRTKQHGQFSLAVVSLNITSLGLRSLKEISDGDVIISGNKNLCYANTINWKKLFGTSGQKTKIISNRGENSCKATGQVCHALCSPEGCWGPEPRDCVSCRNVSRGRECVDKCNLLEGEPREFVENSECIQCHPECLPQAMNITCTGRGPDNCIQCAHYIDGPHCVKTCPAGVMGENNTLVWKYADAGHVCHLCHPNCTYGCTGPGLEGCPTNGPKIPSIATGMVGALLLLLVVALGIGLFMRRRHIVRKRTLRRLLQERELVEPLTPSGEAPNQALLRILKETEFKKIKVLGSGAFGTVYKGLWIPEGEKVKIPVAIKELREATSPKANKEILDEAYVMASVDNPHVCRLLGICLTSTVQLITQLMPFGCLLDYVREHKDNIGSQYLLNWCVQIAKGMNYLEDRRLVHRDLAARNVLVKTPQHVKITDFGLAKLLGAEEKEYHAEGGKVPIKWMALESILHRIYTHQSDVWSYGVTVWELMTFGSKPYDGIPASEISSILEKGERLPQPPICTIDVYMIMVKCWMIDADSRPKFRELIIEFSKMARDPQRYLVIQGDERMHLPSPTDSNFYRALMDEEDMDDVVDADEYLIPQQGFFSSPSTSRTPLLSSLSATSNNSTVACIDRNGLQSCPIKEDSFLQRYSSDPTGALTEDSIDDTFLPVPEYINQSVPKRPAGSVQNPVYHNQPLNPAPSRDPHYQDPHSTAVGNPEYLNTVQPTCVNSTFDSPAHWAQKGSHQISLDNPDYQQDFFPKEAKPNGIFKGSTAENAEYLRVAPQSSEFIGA
# Sequence of Follistatin-related protein 3 (Homo sapiens) (O95633 whole entry, looked up): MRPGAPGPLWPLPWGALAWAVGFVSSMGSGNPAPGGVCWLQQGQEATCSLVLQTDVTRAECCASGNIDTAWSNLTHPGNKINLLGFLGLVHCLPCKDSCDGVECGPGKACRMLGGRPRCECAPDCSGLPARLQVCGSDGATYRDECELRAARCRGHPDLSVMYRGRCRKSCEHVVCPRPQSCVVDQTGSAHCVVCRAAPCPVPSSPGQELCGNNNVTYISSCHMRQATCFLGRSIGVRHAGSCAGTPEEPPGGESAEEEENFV
SMILES,composite z-score [1],composite z-score [2],composite z-score [3],z-score [4],composite z-score [5],composite z-score [6],composite z-score [7],composite z-score [8],composite z-score [9],composite z-score [10],composite z-score [11],z-score [12],composite z-score [13],composite z-score [14],composite z-score [15],composite z-score [16],composite z-score [17],composite z-score [18],composite z-score [19],composite z-score [20]
O=C1O[C@H](c2ccccc2)[C@H](c2ccccc2)N2[C@H]1[C@@H](C(=O)Nc1nc3ccccc3s1)[C@]1(C(=O)Nc3ccc(C#CC4=CCCCC4)cc31)[C@H]2c1ccc(O)cc1,1.52,-0.0399,0.115,-1.31 (inactive),0.588,1.22,0.308,0.842,0.188,0.533,1.38,-0.832,0.0561,1.18,0.366,-0.0203,0.0465,0.178,1.17,1.4
COc1cc(NN2C(C(O)c3ccccc3)C=CC3C(=O)N(C)C(=O)C32)cc(OC)c1OC (stereo not given),0.618,0.195,0.8,-0.676 (inactive),0.422,0.843,0.187,0.362,-0.186,0.784,1.35,-0.928,0.222,0.533,-0.171,0.0437,0.151,0.521,0.891,0.544
CC(C)c1ccc(NN2C(C(O)Cc3ccccc3)C=CC3C(=O)N(c4ccccc4)C(=O)C32)cc1 (stereo not given),0.587,0.655,0.811,-0.469 (inactive),0.932,1.04,0.399,1.26,0.241,-0.323,1.33,0.843,0.126,2.05,0.744,-0.0819,0.23,1.53,0.98,1.06
O=C1C[C@@](C(=O)NCC(F)(F)F)(c2ccc([N+](=O)[O-])cc2)[C@@H](c2ccc(CO)cc2)N1CC12CC3CC(CC(C3)C1)C2,1.4,1.09,0.957,-2.11 (inactive),1.44,1.07,1.13,1.03,0.927,0.469,0.913,-3.33,0.309,0.835,0.569,0.0044,0.315,0.542,1.31,0.987
COCC1=C2[C@@H](CCc3ccccc3)OB(O)C[C@@H]2[C@@H]2C(=O)N(C)C(=O)[C@@H]2C1,-0.069,-0.333,-0.57,0.348 (inactive),0.711,-0.0422,0.3,0.146,0.216,0.808,-0.152,-1.2,0.211,-0.344,-0.294,-0.0405,-0.138,-0.205,0.226,-0.273
C=CCC(OC(C)=O)[C@@H]1[C@@H](N(Cc2ccc(-c3ccccc3)cc2)C(=O)Cc2ccc(F)cc2)c2cc(OCCCO)ccc2N1C(=O)Cc1ccc2ccccc2c1 (stereo not given in full),-0.261,-0.0697,0.652,-0.681 (inactive),-0.13,-0.199,-0.113,-0.507,-0.117,1.3,-0.333,0.482,0.0808,1.07,0.743,0.0495,-0.153,0.0335,0.542,-0.0297
CCCNC(=O)[C@@]1(Sc2ccc(C)cc2)CC(=O)N(C2CCCCC2)[C@@H]1c1ccc(CO)cc1I,1.56,0.548,0.91,-0.703 (inactive),0.382,0.718,-0.0215,0.192,-0.122,-0.277,0.0411,-2.45,-0.153,1.42,0.86,-0.0242,0.768,0.757,0.982,0.231
C=C[C@@H](OC)[C@H](OC(=O)Nc1ccc(SC)cc1)c1ccc(OCCO)cc1,1.4,0.0622,0.527,1.46 (inactive),0.887,0.64,0.419,0.839,0.444,0.0469,1.44,0.462,0.0128,0.469,-0.0827,-0.0735,0.0639,0.36,1.03,1.36
CCCNC(=O)[C@@]1(Sc2ccc(C)cc2)CC(=O)N(C(C)C)[C@@H]1c1ccc(CO)cc1I,0.0404,0.832,1.37,-0.0862 (inactive),-0.72,-1.33,-1.71,-1.35,-2.76,0.448,-0.593,-2.03,-1.7,1.31,0.944,-0.178,-0.0553,0.909,0.669,-0.432
CC(C)(C)OC(=O)CC[C@]1(C(=O)N2CCCCC2)COC(c2ccc(OCCCO)cc2)=N1,1.7,0.14,0.48,-0.527 (inactive),1.54,1.29,0.101,0.324,-0.421,0.567,1.45,-0.523,0.393,1.4,-0.257,0.0775,0.385,-0.614,1.36,0.302
COc1ccc(C(O)C2C=CC3C(=O)N(c4ccccc4)C(=O)C3N2Nc2ccccc2)cc1 (stereo not given),0.97,-0.0903,0.637,1.68 (inactive),1.31,0.592,0.199,1.37,-0.0198,1.04,1.39,-0.454,-0.13,0.553,0.147,0.0102,-0.0243,0.36,0.272,2.13
COC(=O)[C@@]1(Cc2ccc(OC)cc2)[C@H]2c3cc(C(=O)N4CCCC4)n(Cc4ccc(OC(F)(F)F)cc4)c3C[C@H]2CN1C(=O)c1ccccc1,0.858,1.15,1.1,-0.886 (inactive),0.717,-0.5,-0.0407,0.598,-0.414,0.891,-0.0023,-2.48,-0.251,1.72,1.13,0.402,0.358,1.65,-0.401,1.25
